According to PubChem BioAssay (Tox21):
Results filed as inconclusive are left out. Activity calls are given as the source filed them. Unless noted, calls follow the shape of the dose curve; as a rule, active = well fitted curve in the direction sought with a large enough effect in the repeat runs; inconclusive = weak or mixed curves; inactive = no such curve, though single readings can be large; an effect the other way counts as inactive or inconclusive.

Legend:
[1] = qHTS assay to identify small molecule antagonists of the androgen receptor (AR) signaling pathway using the MDA cell line in the presence of 0.5 nM R1881 - cell viability counter screen (AID 1259242); also: nearly all actives have a fitted effect of over 45% in size; also: potency is read from the fitted curve at half-maximal effect
How it was run: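 MDA-kb2 cells (human breast carcinoma, stably carrying MMTV-luciferase reporter) were exposed to compounds with 0.5 nM R1881 (final) for 16 hr at 37C, 0% CO2; viability then read as live-cell protease fluorescence (CellTiter-Fluor, 30 min) in the same wells.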

[2] = molecular target: Androgen receptor (Homo sapiens) (UniProt P10275); test: qHTS assay to identify small molecule antagonists of the androgen receptor (AR) signaling pathway using the MDA cell line in the presence of 0.5 nM R1881 (AID 1259243); also: nearly all actives have a fitted effect of over 50% in size; also: potency is read from the fitted curve at half-maximal effect
How it was run: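 MDA-kb2 human breast carcinoma cells carrying an MMTV-luciferase reporter (AR- and GR-responsive) were plated, rested 5 hr at 37C, dosed with compounds, then stimulated with 0.5 nM R1881 (final) for 16 hr; luminescence was read after ONE-Glo.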

[3] = qHTS assay to identify small molecule phospholipidosis (PLD) inducers (AID 1259344; active = well fitted curve in the direction sought with a large enough effect; an effect the other way counts as inactive or inconclusive)
How it was run: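 Fluorescent phospholipid staining (LipidTOX Red) measured by automated microscopy in fixed HepG2 cells after 24 h treatment; nuclei counterstained with Hoechst 33342; amiodarone as reference inducer.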

[4] = qHTS assay to identify small molecule HDAC inhibitors (AID 1259364); also: nearly all actives have a fitted effect of over 45% in size; also: potency is read from the fitted curve at half-maximal effect; as to activity change, negative = inhibition: top concentration of the series differs between compounds
How it was run: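 Wild-type HCT-116 cells were plated overnight, exposed to compounds for 2 h at 37 °C, then given HDAC-Glo class I/II luminogenic reagent for 30 min at room temperature before luminescence was read.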

[5] = qHTS assay to identify small molecule HDAC inhibitors - cell viability counter screen (AID 1259365); also: nearly all actives have a fitted effect of over 50% in size; also: potency is read from the fitted curve at half-maximal effect; as to activity change, negative = cytotoxicity: series mostly up to about 92 µM
How it was run: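 CellTiter-Glo luminescence (30 min, room temperature) reported viability after a 2 h compound exposure at 37 C. Cells: wild-type HCT-116, 1,500 per well, seeded the night before.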

[6] = qHTS assay to identify small molecule agonists of the sonic hedgehog signaling (Shh) pathway - cell viability counter screen (AID 1259366); also: nearly all actives have a fitted effect of over 50% in size; also: potency is read from the fitted curve at half-maximal effect
How it was run: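 Cytotoxicity counter screen: CellTiter-Fluor reagent added after 23 h compound exposure, then 1 h at 37C and fluorescence read. Cells were 3T3 Gli1-Luc, seeded 2,000 per well and dosed 4 h post-plating.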

[7] = qHTS assay to identify small molecule antagonists of the sonic hedgehog signaling (Shh) pathway - cell viability counter screen (AID 1259367); also: nearly all actives have a fitted effect of over 55% in size; also: potency is read from the fitted curve at half-maximal effect
How it was run: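 Using CellTiter-Fluor, viability of Gli1-Luc reporter 3T3 cells is read by fluorescence in the wells used for the Shh luciferase assay. Treatment lasts 23 hr with conditioned medium, then reagent 1 hr at 37C.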

[8] = qHTS assay to identify small molecule agonists of the sonic hedgehog signaling (Shh) pathway (AID 1259368; calls by dose curve; also: series mostly up to about 92 µM; nearly all actives have a fitted effect of over 15% in size)
How it was run: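 NIH/3T3-derived 3T3Gli1-Luc cells carrying a stably integrated Gli1 response element–firefly luciferase reporter were plated, left 4 hr at 37 C, then given compounds in DMSO for 24 hr. Luminescence was read 30 min after adding luciferase reagent.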

[9] = qHTS assay to identify small molecule antagonists of the sonic hedgehog signaling (Shh) pathway (AID 1259369; calls by dose curve; also: nearly all actives have a fitted effect of over 45% in size; also: potency is read from the fitted curve at half-maximal effect)
How it was run: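 NIH/3T3-derived 3T3Gli1-Luc cells with stably integrated Gli1-Luc reporter were preincubated 4hr at 37 C, then given compounds in DMSO plus Shh conditioned medium and incubated 24hr. Firefly luciferase luminescence read after 30min reagent at room temperature.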

[10] = molecular target: Estrogen receptor (Homo sapiens) (UniProt P03372); test: qHTS assay to identify small molecule antagonists of the estrogen receptor alpha (ER-alpha) signaling pathway using the BG1 cell line in the presence of 0.1 nM 17-beta-estradiol (AID 1259244); also: nearly all actives have a fitted effect of over 50% in size
How it was run: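 VM7Luc4E2 cells (endogenous full-length ER-alpha, stable 4xERE-luciferase) were grown 5 days in phenol red-free medium with charcoal-stripped FBS, then exposed 22 h at 37C to compounds plus 0.1 nM (final) 17beta-estradiol; ONE-Glo luminescence read-out.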
% is scaled to controls: 0 for no effect and ±100 for the full control effect.

Chain of Androgen receptor (Homo sapiens) (P10275 whole entry, looked up): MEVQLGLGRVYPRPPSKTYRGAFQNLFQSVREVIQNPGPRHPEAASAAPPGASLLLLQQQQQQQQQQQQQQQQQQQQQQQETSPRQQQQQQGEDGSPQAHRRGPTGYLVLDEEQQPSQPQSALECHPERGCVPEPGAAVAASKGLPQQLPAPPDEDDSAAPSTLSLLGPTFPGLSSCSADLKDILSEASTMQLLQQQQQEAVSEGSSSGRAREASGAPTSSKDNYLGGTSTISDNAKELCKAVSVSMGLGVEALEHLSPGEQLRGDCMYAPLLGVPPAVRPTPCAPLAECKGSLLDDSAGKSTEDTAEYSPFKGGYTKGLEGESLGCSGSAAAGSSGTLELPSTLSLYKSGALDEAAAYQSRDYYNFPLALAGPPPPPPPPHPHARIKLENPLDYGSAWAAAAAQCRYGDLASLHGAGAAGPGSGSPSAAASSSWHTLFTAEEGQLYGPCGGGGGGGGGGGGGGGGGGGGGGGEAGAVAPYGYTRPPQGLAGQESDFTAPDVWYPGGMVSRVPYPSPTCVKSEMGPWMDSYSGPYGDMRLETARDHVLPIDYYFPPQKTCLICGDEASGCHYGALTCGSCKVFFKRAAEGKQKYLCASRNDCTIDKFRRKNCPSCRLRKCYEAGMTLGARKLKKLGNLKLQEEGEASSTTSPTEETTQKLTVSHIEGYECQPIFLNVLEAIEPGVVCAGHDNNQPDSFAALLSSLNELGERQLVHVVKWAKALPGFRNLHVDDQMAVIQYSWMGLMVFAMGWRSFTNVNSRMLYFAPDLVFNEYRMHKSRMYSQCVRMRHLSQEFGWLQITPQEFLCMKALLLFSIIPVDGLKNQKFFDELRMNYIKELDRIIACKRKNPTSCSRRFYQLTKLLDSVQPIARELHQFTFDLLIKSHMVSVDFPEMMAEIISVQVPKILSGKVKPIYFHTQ
Chain of Estrogen receptor (Homo sapiens) (P03372 whole entry, looked up): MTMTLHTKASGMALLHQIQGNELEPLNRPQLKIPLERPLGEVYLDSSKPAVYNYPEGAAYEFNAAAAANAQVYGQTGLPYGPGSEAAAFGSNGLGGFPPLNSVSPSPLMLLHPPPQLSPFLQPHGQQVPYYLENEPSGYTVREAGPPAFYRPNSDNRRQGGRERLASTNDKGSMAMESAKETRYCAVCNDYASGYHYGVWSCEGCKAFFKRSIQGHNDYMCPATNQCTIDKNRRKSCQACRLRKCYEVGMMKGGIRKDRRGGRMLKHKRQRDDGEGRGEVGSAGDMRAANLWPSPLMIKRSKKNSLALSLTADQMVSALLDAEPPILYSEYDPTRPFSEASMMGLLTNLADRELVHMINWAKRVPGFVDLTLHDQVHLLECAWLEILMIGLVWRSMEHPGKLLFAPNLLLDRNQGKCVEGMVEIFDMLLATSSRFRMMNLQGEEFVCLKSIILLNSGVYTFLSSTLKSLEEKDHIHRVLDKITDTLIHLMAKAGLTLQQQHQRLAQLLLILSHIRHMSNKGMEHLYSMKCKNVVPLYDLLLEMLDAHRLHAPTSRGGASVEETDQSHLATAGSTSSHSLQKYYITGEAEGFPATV

O=C1CC[C@@H](C(=O)O)N1
inactive: Potency [1] | Potency [2] | Potency [3] | Potency [4] | Potency [5] | Potency [6] | Potency [7] | Potency [8] | Potency [9]

CCCCCCCC(=O)OCCCCCC
inactive: Potency [1] | Potency [2] | Potency [4] | Potency [5] | Potency [6] | Potency [8] | Potency [9]

O=NN(CCCl)C(=O)NCCCl
inactive: Potency [1] | Potency [2] | Potency [10] | Potency [3] | Potency [4] | Potency [5] | Potency [7] | Potency [8]

CCOC(=O)c1ccc(NC(=O)CN2CCCCC2)cc1
inactive: Potency [1] | Potency [2] | Potency [10] | Potency [3] | Potency [4] | Potency [5] | Potency [6] | Potency [7] | Potency [8] | Potency [9]

O=C(c1ccccc1)c1ccc(O)cc1
active: Potency [2] 24.6 µM | Potency [7] 49.1 µM | Potency [9] 15.5 µM
inactive: Potency [1] | Potency [4] | Potency [5] | Potency [6] | Potency [8]

CC1CCC(C(C)CS)CC1S (stereo unspecified)
inactive: Potency [1] | Potency [2] | Potency [4] | Potency [5] | Potency [6] | Potency [7] | Potency [8] | Potency [9]

CNS(=O)(=O)c1cc(C(=O)N2CCC(CCN3C4CCC3CC(n3c(C)nc5ccccc53)C4)(c3cccc(F)c3)CC2)c(Cl)cc1F (stereo unspecified)
inactive: Potency [1] | Potency [4] | Potency [5] | Potency [7] | Potency [8]
active: Potency [2] 24.3 µM | Potency [9] 15.4 µM

CN1C(CSCC(F)(F)F)Nc2cc(Cl)c(S(N)(=O)=O)cc2S1(=O)=O (stereo unspecified)
inactive: Potency [1] | Potency [2] | Potency [10] | Potency [3] | Potency [4] | Potency [5] | Potency [7] | Potency [8]

O=C(Oc1ccccc1)c1ccc2ccccc2c1O
active: Potency [4] 9.69 µM
inactive: Potency [1] | Potency [2] | Potency [10] | Potency [5] | Potency [6] | Potency [7] | Potency [8] | Potency [9]

O=C(C(=O)c1ccco1)c1ccco1
inactive: Potency [1] | Potency [2] | Potency [10] | Potency [4] | Potency [5] | Potency [6] | Potency [7] | Potency [8] | Potency [9]

CCC(Cl)CC(Cl)C(Cl)C(Cl)C(Cl)C(C)Cl (stereo unspecified)
inactive: viability change, negative = cytotoxic [1] 0.388% [at 19 µM] | activity, negative = inhibition [2] 72.1% [at 19 µM] | activity change, negative = inhibition [10] 63.4% [at 19 µM] | activity change, negative = cytotoxicity [5] -3.08% [at 19 µM] | viability change, negative = cytotoxic [7] 0.145% [at 19 µM] | activity change, negative = inhibition [9] 58.5% [at 19 µM]

Nc1ccc(F)cc1
inactive: Potency [1] | Potency [2] | Potency [10] | Potency [4] | Potency [5] | Potency [7] | Potency [8] | Potency [9]

BrC(Br)C(Br)Br
inactive: Potency [1] | Potency [2] | Potency [10] | Potency [4] | Potency [5] | Potency [6] | Potency [7] | Potency [8] | Potency [9]

CCN(CC)c1ccc(C(=C2C=CC(=[N+](CC)CC)C=C2)c2ccc(S(=O)(=O)O)cc2S(=O)(=O)[O-])cc1
inactive: Potency [8]
active: Potency [1] 27.3 µM | Potency [2] 9.69 µM | Potency [4] 3.86 µM | Potency [5] 21.7 µM | Potency [6] 24.3 µM | Potency [7] 17.2 µM

CCCCCCCCCCCCCOS(=O)(=O)O
inactive: Potency [1] | Potency [2] | Potency [4] | Potency [5] | Potency [6] | Potency [7] | Potency [8] | Potency [9]

Cc1cn([C@H]2C[C@H](F)[C@@H](CO)O2)c(=O)[nH]c1=O
inactive: Potency [1] | Potency [2] | Potency [10] | Potency [3] | Potency [4] | Potency [5] | Potency [6] | Potency [7] | Potency [8] | Potency [9]

CC1CCCC(=O)C1=O (stereo unspecified)
inactive: Potency [1] | Potency [2] | Potency [10] | Potency [4] | Potency [5] | Potency [6] | Potency [7] | Potency [8] | Potency [9]

Nc1ccc(NC(=O)c2ccc(N)cc2)cc1
inactive: Potency [1] | Potency [2] | Potency [10] | Potency [5] | Potency [6] | Potency [7] | Potency [8] | Potency [9]
active: Potency [4] 27.3 µM

COC(=O)C1=C(C)NC(C)=C(C(=O)OC(C)(C)CN(C)CCC(c2ccccc2)c2ccccc2)C1c1cccc([N+](=O)[O-])c1 (stereo unspecified)
active: Potency [2] 26.6 µM
inactive: Potency [1] | Potency [3] | Potency [4] | Potency [5] | Potency [6] | Potency [8]

CCCCCCCCCCCCCC(=O)OCC(O)CO (stereo unspecified)
inactive: Potency [1] | Potency [2] | Potency [4] | Potency [5] | Potency [6] | Potency [7] | Potency [8] | Potency [9]

COc1cc(OC)c2ccc(=O)oc2c1
inactive: Potency [1] | Potency [2] | Potency [10] | Potency [4] | Potency [5] | Potency [7] | Potency [8]

Cc1oc(=O)oc1COC(=O)[C@@H]1N2C(=O)[C@@H](NC(=O)[C@H](N)c3ccccc3)[C@H]2SC1(C)C
inactive: Potency [1] | Potency [2] | Potency [10] | Potency [4] | Potency [5] | Potency [6] | Potency [7] | Potency [8] | Potency [9]

CCCCOCCOC(=O)c1cccnc1
inactive: Potency [1] | Potency [2] | Potency [10] | Potency [4] | Potency [5] | Potency [6] | Potency [8] | Potency [9]

COC(=O)CC(C(C)=O)C(=O)OC (stereo unspecified)
inactive: Potency [1] | Potency [2] | Potency [10] | Potency [4] | Potency [5] | Potency [6] | Potency [7] | Potency [8] | Potency [9]

CC(=O)c1ccc[nH]1
inactive: Potency [1] | Potency [2] | Potency [10] | Potency [4] | Potency [5] | Potency [6] | Potency [7] | Potency [8] | Potency [9]
